# For part of these data: Results with a measured potency or affinity are listed apart.
# Tests used:
# Staphylococcus aureus = test: Antibacterial activity against Staphylococcus aureus MRSA ATCC 43300 (CO-ADD:GP_020); MIC in CAMBH media using NBS plates, by Resazurin F(560/590); format: functional; details: Concentration 20 uM, ASSAY_TEST Inhibition of Bacterial Growth, detection method Resazurin, Fluorescence (ex560/em590), MEDIA CAMHB, plate type 384well, CORNING #3640, time 18 hr
# Acinetobacter baumannii = test: Antibacterial activity against Acinetobacter baumannii ATCC 19606 (CO-ADD:GN_034); MIC in CAMBH media using NBS plates, by Resazurin F(560/590); format: functional; details: Concentration 20 uM, ASSAY_TEST Inhibition of Bacterial Growth, detection method Resazurin, Fluorescence (ex560/em590), MEDIA CAMHB, plate type 384well, CORNING #3640, time 18 hr
# Escherichia coli = test: Antibacterial activity against Escherichia coli ATCC 25922 (CO-ADD:GN_001); MIC in CAMBH media using NBS plates, by Resazurin F(560/590); format: functional; details: Concentration 20 uM, ASSAY_TEST Inhibition of Bacterial Growth, detection method Resazurin, Fluorescence (ex560/em590), MEDIA CAMHB, plate type 384well, CORNING #3640, time 18 hr
# Klebsiella pneumoniae = details: Concentration 20 uM; ASSAY_TEST Inhibition of Bacterial Growth; detection method Absorption (OD600); MEDIA CAMHB; plate type 384well; NBS; CORNING #3640; time 18 hr
# Candida albicans = details: 20 µM
# Cryptococcus neoformans = details: Concentration 20 uM; ASSAY_TEST Inhibition of Fungal Growth; detection method Resazurin; Absorption (OD600-OD570); plate type 384well; NBS; CORNING #3640
Structure (SMILES),Inhibition (Staphylococcus aureus) [%],Inhibition (Acinetobacter baumannii) [%],Inhibition (Escherichia coli) [%],Inhibition (Klebsiella pneumoniae) [%],Inhibition (Candida albicans) [%],Inhibition (Cryptococcus neoformans) [%]
c1cc(C2N3CCCN2CC3)ccn1 (configuration not stated),15.5,-12.77,15.45,9,-1.44,-3.06
O=C1C[C@@H]2OCC=C3C[N+]4([O-])CC[C@]56c7ccccc7N1[C@H]5[C@H]2[C@H]3C[C@@H]64 (some centres not stated),-3.57,-14.45,1.56,13.5,3.06,-6.02
NC(=O)c1ccc(C(=O)Nc2ccc([As](=O)(O)O)cc2)cc1,11.66,7.33,15.44,11.59,-0.15,-8.21
O=C(NC(=O)c1c(F)cccc1F)Nc1cc(Cl)c(F)c(Cl)c1F [TEFLUBENZURON],1.58,-16.27,15.1,2.21,-1.38,-2.13
O=C1NC(=O)C(=Cc2ccc3ccccc3c2)C(=O)N1,0.11,10.33,-2.67,19.68,25.6,-7.82
Cc1ccc2cc3c(ccc4ccccc43)c3c2c1CC3 [3-METHYLCHOLANTHRENE],32.91,-6.45,10.1,-1.21,1.03,3.35
COc1ccc(CCNC2(C#N)CCCCC2)cc1OC,2.96,-11.77,4.72,9.13,2.4,-6.07
O=c1cccc2n1C[C@H]1CNC[C@H]2C1,0.43,-9.28,4.51,2.72,0.25,-10.24
CC(=O)Nc1cccc([As](=O)(c2cccc(NC(C)=O)c2)c2cccc(NC(C)=O)c2)c1,0.93,1.38,-5.49,9.67,0.37,-8.79
CN(C)C1CCc2[nH]c3c(F)cc(F)cc3c2C1 (configuration not stated) [FLUCINDOLE],8.89,9.46,1.82,23.22,2.28,-13.31
N#CC(C#N)=Cc1ccc(C=C(C#N)C#N)cc1,-4.05,-13.9,2.09,11.67,36.5,-3.4
CCN1CCc2ccccc2C1,13.64,-13.05,15.08,8.74,0.25,-10.24
CC12CCC3C(CCC4Cc5[nH]c6ccccc6c5CC43C)C1CCC2O (configuration not stated),-0.19,-0.61,16.15,10.81,-1.61,-15.22
CCOC(=O)c1ccc2nc(-c3ccc(S(=O)(=O)F)cc3)cc(O)c2c1,10.74,13.99,0.41,7.81,1.06,-10.46
CC(=O)Nc1ccc([As](=O)(O)c2ccc([N+](=O)[O-])cc2)cc1,12.11,8.34,-3.43,10.87,-1.88,0.38
C/C=C/CC1(CC)C(=O)NC(=S)NC1=O,-2.18,-12.12,-2.34,1.47,1.14,0.11
O=C(NCCCN1CC1)Nc1cccc2ccccc12,-3.04,12.11,-2.13,20.16,1.47,1.2
CC1CC(C)OP(=O)(OCCC#N)O1 (configuration not stated),11.79,-12.84,9.51,9.69,-4.51,-8.12
COC(=O)c1nc(-c2ccc3c(n2)C(=O)C(N)=C(OC)C3=O)c(N)c(-c2ccc(OC)c(OC)c2O)c1C,-0.84,-9.1,8.8,8.38,-0.15,0.31
Cc1ccccc1-n1c(/C=C\c2ccccn2)nc2ccccc2c1=O,-4.95,-2.79,7.76,14.95,5.08,-6.01
Cc1ccc(N2C(=O)C(=CN)C(=O)N(c3ccc(C)cc3)C2=O)cc1,17.58,4.93,4.14,11.65,-1.3,-7.68
CC(=O)Nc1cc([As](=O)(O)O)ccc1O [ACETARSONE],12.71,13.01,0.28,16.86,1.06,-8.45
CN(C)P(=O)(N(C)C)N1CC1,13.5,-2.37,15.32,12.98,-1.16,-11.15
CCC1CN1P1(=O)OCC(C)([N+](=O)[O-])CO1 (configuration not stated),-8.05,-16.64,2.35,8.08,0.16,0.43

Structure (SMILES),Inhibition (Staphylococcus aureus) [%],Inhibition (Acinetobacter baumannii) [%],Inhibition (Escherichia coli) [%],Inhibition (Klebsiella pneumoniae) [%],Inhibition (Candida albicans) [%],Inhibition (Cryptococcus neoformans) [%]
C[C@H]1CC[C@H]2NCCN[C@H]2C1,3.35,-12.82,14.31,13.98,0.84,-10.77
COc1ccc2c(c1)NP(=S)(Oc1ccccc1)N2 (configuration not stated),-0.02,7.67,-4.02,16.19,18.7,0.61
CC(C)(C)n1cc(C(=O)c2ccccc2)cc1-c1ccccc1,20.55,13.8,7.58,11.31,3.13,-8.32
Cc1ccc2c(c1)Oc1ccccc1N=C2,14.17,5.41,-0.47,8.46,8.51,-3.65
COc1cc2c(cc1O)CC1c3c(cc(O)c(OC)c3-2)CCN1C (configuration not stated),8.78,-19.02,10.6,7.6,-2.23,-8.59
O=C1N(c2nncs2)CCN1[N+](=O)[O-],11.64,7.25,7.74,10.14,2.04,-14.15
CCC(CO)NC(=O)C1C=C2c3cccc4[nH]cc(c34)CC2N(C)C1 (configuration not stated),1.02,14.09,-11.63,10.28,-0.04,5.57
O=C1CCCN1CC#CCN1CCCC1 [OXOTREMORINE],-8.85,7.42,9.1,1.39,0.18,-12.14
NN=C1C(Cl)=C(Cl)C(Cl)=C1Cl,-27.05,-7.11,-15.84,1.32,38.7,5.21
[Cl-].c1ccc(-c2nn(-c3ccccc3)[n+](-c3ccccc3)n2)cc1 [TETRAZOLIUM RED],-10.8,-19.48,7.25,5.91,0.89,-6.85
N#CC12CNCC1CN=N2 (configuration not stated),10.47,1.05,-13.15,8.95,1.04,19.07
COc1ccc(C2=CC(c3ccc(OC)c(OC)c3)c3c(c4ccccc4oc3=O)O2)cc1OC (configuration not stated),20.66,-10.24,10.7,7.71,5.25,-11.5
O=c1cccc2n1C[C@H]1C[C@@H]2CN2CCCC[C@@H]12,6.92,-12.51,5.34,8.7,-0.36,-3.93
FCCN(CCF)c1cccc(Cl)c1,3.32,-11.77,4.68,20.4,0.87,-7.02
O=[As](O)(O)c1ccc(/N=N/c2ccc(O)cc2)cc1,-11.42,-13.35,0.89,15.09,7.76,-3.57
Cc1nccc2c1[nH]c1cc(O)ccc12,18.39,-8.06,7.41,20.45,2.57,-8.88
CCOP(=O)(OCC)/C(C#N)=C/c1ccc(-c2ccc(F)cc2F)o1,7.13,-5.44,9.56,5.2,10.3,-6.44
c1cnc2c(c1)ccc1ncccc12,9.5,-5.64,9.97,12.45,0.86,-4.19
CN1CCC(c2c[nH]c3ccccc23)C1 (configuration not stated),10.13,1.97,-8.69,8.23,0.53,10.07
CC(C)(C)c1cc(C=C(C#N)C#N)cc(C(C)(C)C)c1O [TYRPHOSTIN A9],-5.13,-9.85,13.03,23.47,14.2,6.62
O=S(=O)(F)c1ccc2nc(-c3cccc(Sc4ccccc4)c3)cc(Cl)c2c1,0.33,-14.47,10.15,9.08,7.93,-2.04
C=C1C/C(=C/C)C(=O)O[C@@H]2CCN3CC=C(COC(=O)[C@]1(C)O)[C@H]23 [SENECIPHYLLINE],11.97,-14.61,-0.27,22.67,-1.29,-12.96
COc1cc(C=C2C(=O)NC(=O)NC2=O)ccc1O,11.9,5.89,0.28,15.76,1.49,-7.52

# — ChEMBL document CHEMBL4296182, “CO-ADD screening of NIH NCI Diversity Set V”
